The values below come from PubChem BioAssay AID588453 (National Center for Advancing Translational Sciences (NCATS), 2011).

SMILES strings stand for the structures. About 4,000 (1%) of roughly 390,000 compounds were called active. About 4% were inconclusive and are not listed. Many of the other results were omitted from the sample, so actives are more common in it than they were. Values without a mark were called inactive. Calls follow the shape of the dose curve; as a rule, active = well fitted inhibition curve with a large enough effect; inconclusive = small, poorly fitted or top-dose-only effect; inactive = no such curve, though single readings can be large or run the other way.
% is scaled to controls: 0 for no effect and ±100 for the full control effect; potency is read from the fitted curve at half-maximal effect.

For the assay, the target named is Thioredoxin reductase 1, cytoplasmic (Rattus norvegicus) (UniProt O89049). As to the kind of experiment: qHTS Assay for Inhibitors of Mammalian Selenoprotein Thioredoxin Reductase 1 (TrxR1): qHTS. Also: nearly all actives have a fitted effect of over 65% in size. To be noted: recombinant rTrxR1, NADPH fluorescence consumption, selenite substrate; series mostly up to 114 µM; activity change, negative = inhibition: at the top concentration. An excerpt: The selenoprotein thioredoxin reductase (TrxR; EC 1.8.1.9) is a FAD containing homodimeric pyridine nucleotide-disulfide oxidoreductase with many cellular roles. Together with NADPH and its prime substrate thioredoxin (Trx), the enzyme forms the core of the Trx system. The mammalian Trx system exerts a wide spectrum of functions including redox regulation, antioxidant defense, regulation of transcription factors as well as support of cell growth and replication. Many of these functions involve the reduction of Trx, which may subsequently reduce a number of different substrates including ribonucleotide reductase, peroxiredoxins or NFkB. Mammalian TrxR itself also has a broad substrate specificity, reducing both protein and non-protein substrates, including low molecular weight compounds such as dehydroascorbate, lipoic acid, ubiquinone, and juglone. In addition, several drugs in clinical use for anticancer treatment are indeed known to target TrxR1.
Thioredoxin reductase 1, cytoplasmic (Rattus norvegicus), sequence (O89049 whole entry, looked up): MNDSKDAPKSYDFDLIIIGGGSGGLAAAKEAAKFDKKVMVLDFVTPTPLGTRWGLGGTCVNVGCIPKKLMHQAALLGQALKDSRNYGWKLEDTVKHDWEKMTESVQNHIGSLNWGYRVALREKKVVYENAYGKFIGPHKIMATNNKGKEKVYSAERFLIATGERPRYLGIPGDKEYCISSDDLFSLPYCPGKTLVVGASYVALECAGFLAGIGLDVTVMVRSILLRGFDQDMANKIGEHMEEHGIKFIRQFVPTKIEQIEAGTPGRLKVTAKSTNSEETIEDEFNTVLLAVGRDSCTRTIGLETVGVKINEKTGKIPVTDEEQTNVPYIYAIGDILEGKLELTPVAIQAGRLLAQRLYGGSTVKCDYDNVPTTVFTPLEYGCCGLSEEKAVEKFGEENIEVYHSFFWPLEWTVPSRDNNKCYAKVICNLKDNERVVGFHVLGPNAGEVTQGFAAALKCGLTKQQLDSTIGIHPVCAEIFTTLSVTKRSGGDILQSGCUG
This BioAssay is a validation of an NADPH fluorescence-based, dual-purpose qHTS rTrxR1 assay designed to find potential inhibitors and substrates of rTrxR1. For this particular BioAssay, actives are potential inhibitors. See related BioAssay for substrate data deposition.
NIH Molecular Libraries Probe Production Network [MLPCN]
NIH Chemical Genomics Center [NCGC]
Assay Provider: Elias Arner, Karolinska Institute
Assay protocol: 2 uL of reagents (buffer in column 4 as negative control and 90 nM rTrxR1 in columns 1-3 and 5-48) were dispensed into Greiner black solid-bottom 1,536-well assay plates, followed by 1 uL of NADPH (400 uM final concentration) to each well. The plates were centrifuged at 1000 rpm for 15 seconds and subsequently incubated for 5 min at room temperature (~22 deg C) to allow for rTrxR1 reduction. Compounds (23 nL) were then transferred via Kalypsys pin tool equipped with 1536-pin array (10 nL slotted pins, V&P Scientific, San Diego, CA). In addition, a duplicate 2-fold serial dilution of the control compounds auranofin, a known gold-based TrxR1 inhibitor, and juglone (5-hydroxy-1,4-naphthoquinone), a natural TrxR1 substrate, were pin-transferred to columns 2 and 3, respectively. After incubation for 15 min at room temperature (~22 deg C), 1 uL of selenite (400 uM final concentration) were dispensed to each well. The plate was immediately transferred to a ViewLux high-throughput CCD imager (PerkinElmer), wherein kinetic measurements of NADPH fluorescence (Ex 340 nm, Em 450 nm) were acquired (8 minute kinetic read, see Table 1). Read 1 was utilized to assess the capacity of a compound to serve as an rTrxR1 substrate, i.e. a decrease in NADPH fluorescence compared to the no-compound background is an indication of a substrate behavior for that particular compound. For inhibitory activity of a compound, delta values, computed as the difference in fluorescence intensity between the first and last reads of an 8-minute time kinetic window, were used. All reagents were diluted in an assay buffer consisting of 50 mM Tris-HCl, pH 7.5, 2 mM EDTA, and 0.01% Tween-20.
Throughout the screen, reagent bottle and all liquid lines were made light-tight to minimize reagent degradation. All screening operations were performed on a fully integrated robotic system (Kalypsys, San Diego, CA) containing one RX-130 and two RX-90 anthropomorphic robotic arms (Staubli, Duncan, SC). Library plates were screened starting from the lowest and proceeding to the highest concentration, and a 'double-pinning' step of the highest concentration was required to access higher concentrations of compounds. Vehicle-only plates, with DMSO being pin-transferred to the columns 5-48, were inserted uniformly at the beginning and the end of each library in order to monitor and record any shifts in the background, which can be affected by reagent dispensers or loss in enzyme activity over time. […]
For orientation: In qHTS, concentration-response curves come from the screen itself.
In the case of `NS(=O)(=O)c1ccc(NC(=O)C(=O)Nc2ccc3nc4n(c(=O)c3c2)CCCCC4)cc1`, the “activity change, negative = inhibition” value was 10.6%.

For the compound `COc1ccccc1-n1c(=S)[nH]c2c(sc(=S)n2-c2ccc(C)cc2C)c1=O`, the “activity change, negative = inhibition” value is 3.35%.

For `Cc1cccc(C2CC(=O)Oc3c2c(=O)n(C)c2ccccc32)c1` (centres undefined), the “activity change, negative = inhibition” value is -4.1%.

For the compound `COc1ccc(Cl)cc1N(C)C(=O)c1cc2c(=O)oc3ccc(C)cc3c2s1`, the “activity change, negative = inhibition” value is 26.5%.

For the compound `Cc1ccccc1OCCC(=O)OCC(=O)NC(C)c1ccccc1` (centres undefined), the “activity change, negative = inhibition” value is -7.06%.

Regarding `Cc1ccc(S(=O)(=O)c2nnn3c2nc(N2CCN(c4ccccc4F)CC2)c2cc(Cl)ccc23)cc1C`, the “activity change, negative = inhibition” value was 20.5%.

`CN1CCN(c2oc(-c3ccc(COc4ccc(Cl)cc4)o3)nc2C#N)CC1`: the “activity change, negative = inhibition” value is 17.5%.

Take `CCc1ccccc1NC(=O)c1ccc2nc(CCc3ccccc3)oc2c1`: the “activity change, negative = inhibition” value is 34.5% [at 57.1 µM].

In the case of `Cc1ccc(C2c3[nH]c4ccccc4c3CCN2C(=O)c2cccc(C)c2)cc1` (centres undefined), the “activity change, negative = inhibition” value was 24% [at 57.1 µM].

For `COc1cccc(C(=O)NC2=NC(c3ccc(N(C)C)cc3)CC(=O)N2)c1` (centres undefined), the “activity change, negative = inhibition” value is 15%.

On to `O=C(CCC1N=C2c3ccccc3N=C(SCc3ccccc3F)N2C1=O)NCCc1ccccc1` (centres undefined), for which the “activity change, negative = inhibition” value is 6.07% [at 57.1 µM].

`COc1ccccc1/C=C/c1nc(C#N)c(NC(C)c2ccccc2)o1` (centres undefined): the “activity change, negative = inhibition” value is 80.7%.

Consider `Cc1ccc(Nc2c(-c3ccc(Cl)cc3)nc3sccn23)c(C)c1`, for which the “activity change, negative = inhibition” value was 2.44%.

Regarding `Cc1ccc(C)c(Nc2nnc(-c3ccc(C)c(S(=O)(=O)N4CCCCC4)c3)c3ccccc23)c1`, the “activity change, negative = inhibition” value was 7.25%.

Regarding `O=c1c(NCc2cccs2)nccn1-c1ccccc1`, the “activity change, negative = inhibition” value was 14.5% [at 57.1 µM].

For the compound `CCOc1ccc(CNC(=O)c2ccc(CS(=O)c3ccccc3)o2)cc1` (centres undefined), the “activity change, negative = inhibition” value was 21.2%.

As to `CCOc1ccc(OCC)c(Nc2nc3ccccc3n3nnnc23)c1`, the “activity change, negative = inhibition” value was -13.6%.

Consider `CC(C)(C)n1ncc2c(=O)n(Cc3ccc(C(=O)c4ccccc4)cc3)cnc21`, for which the “activity change, negative = inhibition” value is 22.2%.

For the compound `O=S(=O)(c1ccc(Cl)cc1)c1nnn2c1nc(NC1CCCC1)c1sccc12`, the “activity change, negative = inhibition” value was 29.3%.

For `Cc1ccc2ccc3c(c2n1)NS(=O)(=O)c1ccccc1-3`, the “activity change, negative = inhibition” value is -6.92%.

On to `CC1CCN(C(=O)Cn2c(=O)n(-c3ccc(Cl)cc3)c(=O)c3c4c(sc32)CCC4)CC1`, for which the “activity change, negative = inhibition” value is 21%.

Take `CCCCCCCNc1ccc(/C=C/c2ccnc3ccccc23)cc1`: the “activity change, negative = inhibition” value is 16.1%.

Regarding `Cc1oc(-c2ccccc2)nc1Cn1c(SCc2cccc(C(F)(F)F)c2)nc2cccnc21`, the “activity change, negative = inhibition” value is 12.9%.

For `O=C(c1noc2c1CCCC2)N1CCc2ccccc2C1`, the “activity change, negative = inhibition” value is 6.82%.

Consider `NC(=O)c1ccsc1NC(=O)c1ccco1`, for which the Potency is 56.2 µM (active).

Consider `O=C1Oc2ccccc2C(=O)/C1=C/c1ccccc1O`, for which the Potency was 11.2 µM (active).

Consider `Cc1ccc(NC(=O)c2nc(S(=O)(=O)Cc3cccc(C)c3)ncc2Cl)cc1`, for which the Potency is 1.78 µM (active).

In the case of `CCOc1ccc(N2C(=O)CC(N(O)c3ccccc3)C2=O)cc1` (centres undefined), the Potency is 12.6 µM (active).

Take `CN(C)C1=C2C=CC=CC2/C(=C2/C=Cc3ccccc32)C=C1` (centres undefined): the “activity change, negative = inhibition” value is 7.41%.

On to `NC(=O)CC[C@@H]1NC(=O)[C@H](CO)NC(=O)c2cc([N+](=O)[O-])cc(I)c2NCC[C@@H](C(N)=O)NC1=O`, for which the Potency was 70.8 µM (active).

For the compound `CCOc1ccc(NC(=O)Cn2c(=O)n(CCCC(=O)NCc3ccc4c(c3)OCO4)c(=O)c3ccccc32)cc1`, the “activity change, negative = inhibition” value is 14%.

`N#C/C(=C/c1ccc(N2CCOCC2)o1)C(=O)N1CCOCC1`: the Potency is 50.1 µM (active).

As to `Cc1ccc(S(=O)(=O)c2cn(Cc3ccccc3)c3cc(N4CCCC4)c(F)cc3c2=O)c(C)c1`, the “activity change, negative = inhibition” value is 32.3%.

For the compound `O=C1c2ccccc2C(=O)N1CCC(O)C[N+](=O)[O-]` (centres undefined), the Potency is 70.8 µM (active).

On to `COc1ccc2cc(-c3[nH]ncc3CNCCn3nc(C)cc3C)ccc2c1`, for which the “activity change, negative = inhibition” value is 28.7%.

`Cc1c(Cl)cccc1NC(=O)C1CCCN(c2ncnc3onc(C)c23)C1` (centres undefined): the “activity change, negative = inhibition” value was 8.7%.

Take `CCOc1ccc(C(=O)CCC(=O)NC2=NCCS2)cc1`: the “activity change, negative = inhibition” value was 1.42%.

In the case of `Cc1ccc(-c2cc(C(F)(F)F)c(C#N)c(SCC(=O)Nc3ccccc3)n2)cc1`, the “activity change, negative = inhibition” value is 12.9%.

On to `OC[C@H]1O[C@@H](n2cnc3c(N[C@H]4CC5CCC4C5)ncnc32)[C@H](O)[C@@H]1O` (some centres undefined), for which the “activity change, negative = inhibition” value was 5.49%.

Turning to `O=S(=O)(c1cc(Cl)ccc1Cl)N1CCN(Cc2ccco2)CC1`, the “activity change, negative = inhibition” value was -4.98%.

`CC1CN(C(=O)N2CCC(C(=O)NCc3ccco3)CC2)c2cc(Cl)ccc2O1` (centres undefined): the “activity change, negative = inhibition” value is 16.6%.

Turning to `COc1cccc(-c2n[nH]c3c2C(c2cccc(O)c2)N(C)C3=O)c1` (centres undefined), the “activity change, negative = inhibition” value was 15.4%.

As for `COc1ccc(-c2c3c(=O)n(C)c(=O)n(C)c3c3c(C)nc4ccccc4n23)cc1`, the “activity change, negative = inhibition” value is 33.4%.

With `Cc1ccccc1OCC(=O)Nc1c(C(=O)Nc2ccccc2F)oc2ccccc12`, the “activity change, negative = inhibition” value was 17.9%.

For `O=C(NCCN1CCN(C(=O)c2cccc([N+](=O)[O-])c2)CC1)C(=O)NCc1ccc(Cl)cc1`, the “activity change, negative = inhibition” value is -14.4%.

Take `CCN1CCN(c2ccc(/C=C/c3ccnc4ccccc34)cc2)CC1`: the “activity change, negative = inhibition” value was 14.8%.

For `Cc1csc(NC(=S)Nc2cccc(Cl)c2)n1`, the Potency was 14.1 µM (active).

With `CC(C)(C(=O)NO)c1ccccc1`, the “activity change, negative = inhibition” value was 20%.

In the case of `COc1ccc(C(=O)C2CCCN(S(=O)(=O)c3cccc(C)c3)C2)c(C)c1` (centres undefined), the “activity change, negative = inhibition” value is 20.3%.
